These results are taken from PubChem BioAssay (EPA / NIEHS).

Assay [1] is described as follows: ATG_GLI_CIS: Attagene CIS-FACTORIAL HepG2 Assay for human Zinc Finger Protein GLI1 (AID 2282945). To be noted: HepG2, Attagene cis-factorial reporter mRNA, GLI element; actives raise or lower the signal. An outline of the steps:
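HepG2 cells transiently transfected with cis-promoter multiplexed reporter units report endogenous transcription factor activity. After 24 h chemical exposure, reporter mRNA was quantified by RT-PCR, 6-FAM labelling, HpaI digestion and capillary electrophoresis, with bidirectional fitting against DMSO.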

A short description of assay [2]: ATG_GRE_CIS: Attagene CIS-FACTORIAL HepG2 Assay for human Glucocorticoid Response Elements (GRE) (AID 2282947). To be noted: HepG2 GRE cis-reporter, Attagene multiplex mRNA; actives raise or lower the signal. An outline of the steps: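 Following 24 h chemical exposure of transiently transfected HepG2 cells, total RNA was reverse-transcribed and reporter cDNA amplified, fluorescently labelled and sized by capillary electrophoresis. Signal gain or loss was fitted relative to DMSO vehicle.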

Assay [3] in a line: ATG_ISRE_CIS: Attagene CIS-FACTORIAL HepG2 Assay for human Interferon Regulatory Factor 1 (IRF1) binding to an Interferon-Stimulated Response Element (ISRE) (AID 2282948). To be noted: HepG2 ISRE cis-reporter (Attagene), mRNA transcription readout; actives raise or lower the signal. An outline of the steps:
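Quantitation relies on labelled RT-PCR fragments separated by capillary electrophoresis. Human HepG2 cells bearing cis-promoter reporter constructs were treated 24 h; DMSO served as baseline for bidirectional fitting.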

A short description of assay [4]: ATG_M_32_CIS: Attagene CIS-FACTORIAL HepG2 Assay for M32 Transcription Factor (Internal Marker) (AID 2282949).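 Note: background control marker of the multiplexed CIS panel rather than a real target.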 To be noted: HepG2 Attagene cis-factorial M32 reporter, mRNA; actives raise or lower the signal. The gist of the method:
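Fluorescent capillary electrophoresis peaks of HpaI-digested, FAM-labelled RT-PCR reporter products give the signal. Source: transiently transfected human liver HepG2 cells, 24 h after chemical dosing; bidirectional fitting against DMSO.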

Assay [5] in a line: ATG_M_06_CIS: Attagene CIS-FACTORIAL HepG2 Assay for M06 Transcription Factor (Internal Marker) (AID 2282950). To be noted: HepG2 Attagene CIS-FACTORIAL M06 internal marker reporter; actives raise or lower the signal. An outline of the steps:
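Terse: HepG2, transient MRTU transfection (FuGene 6), 24 h dosing; total RNA, oligo(dT) RT, PCR, FAM label, HpaI cut, capillary electrophoresis; bidirectional fit vs DMSO baseline; background-control endpoint.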

Assay [6] has as its target Hypoxia-inducible factor 1-alpha (Homo sapiens) (UniProt Q16665). Put plainly: ATG_HIF1a_CIS: Attagene CIS-FACTORIAL HepG2 Assay for human Hypoxia Inducible Factor 1 (HIF1A) (AID 2282951). The conditions noted are these: HepG2 Attagene cis-factorial HIF1a reporter transcription; actives raise or lower the signal. The gist of the method:
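Activity is fitted in both directions relative to DMSO. Reporter transcripts are read by RT-PCR, fluorescent primer extension and capillary electrophoresis after 24 h chemical treatment. The cells are HepG2 carrying transiently transfected cis-element-driven reporter units responding to endogenous factors.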

In assay [7] the target is Hepatocyte nuclear factor 6 (Homo sapiens) (UniProt Q9UBC0). Put plainly: ATG_HNF6_CIS: Attagene CIS-FACTORIAL HepG2 Assay for human Hepatocyte Nuclear Factor 6 (HNF6) (AID 2282952). To be noted: HepG2 Attagene cis-factorial HNF6 reporter transcription; actives raise or lower the signal. The gist of the method: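 HepG2 cells transiently transfected with cis-element-driven multiple reporter transcription units, dosed 24 h; reporter mRNA quantified by RT-PCR, FAM primer extension, HpaI digestion and capillary electrophoresis; bidirectional fit versus DMSO baseline.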

A short description of assay [8]: ATG_MRE_CIS: Attagene CIS-FACTORIAL HepG2 Assay for human Metal Responsive Element (MRE) (AID 2282954). To be noted: HepG2 MRE cis-reporter transcription, Attagene multiplex; actives raise or lower the signal. The gist of the method: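 Step one: transfect HepG2 with cis-regulated reporter units. Step two: dose 24 h. Step three: isolate RNA, RT-PCR, 6-FAM label, HpaI digest, capillary electrophoresis. Fit bidirectionally to DMSO.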

The target of assay [9] is Heat shock factor protein 1 (Homo sapiens) (UniProt Q00613). Put plainly: ATG_HSE_CIS: Attagene CIS-FACTORIAL HepG2 Assay for human Heat Shock Transcription Factor 1 (HSE) (AID 2282953). The conditions noted are these: HepG2 HSE cis-reporter, Attagene RNA transcription; actives raise or lower the signal. An outline of the steps:
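Read-out: fluorescence of reporter-specific RT-PCR fragments separated by capillary electrophoresis. HepG2 carrying transfected cis-element reporter units; 24 h dosing; activity fitted in both directions relative to DMSO baseline.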

More than one record can exist for a structure, and the calls need not agree. The source made the active and inactive calls. Rule for the calls: active = hit-call score of the fitted dose curve at least 0.9, where 1 is the maximum; inactive = score below 0.9.

Usually AC50 stands for the concentration at which the activity in the assay is half-maximal.

Chain of Heat shock factor protein 1 (Homo sapiens) (Q00613 whole entry, looked up, the tested form may be a part): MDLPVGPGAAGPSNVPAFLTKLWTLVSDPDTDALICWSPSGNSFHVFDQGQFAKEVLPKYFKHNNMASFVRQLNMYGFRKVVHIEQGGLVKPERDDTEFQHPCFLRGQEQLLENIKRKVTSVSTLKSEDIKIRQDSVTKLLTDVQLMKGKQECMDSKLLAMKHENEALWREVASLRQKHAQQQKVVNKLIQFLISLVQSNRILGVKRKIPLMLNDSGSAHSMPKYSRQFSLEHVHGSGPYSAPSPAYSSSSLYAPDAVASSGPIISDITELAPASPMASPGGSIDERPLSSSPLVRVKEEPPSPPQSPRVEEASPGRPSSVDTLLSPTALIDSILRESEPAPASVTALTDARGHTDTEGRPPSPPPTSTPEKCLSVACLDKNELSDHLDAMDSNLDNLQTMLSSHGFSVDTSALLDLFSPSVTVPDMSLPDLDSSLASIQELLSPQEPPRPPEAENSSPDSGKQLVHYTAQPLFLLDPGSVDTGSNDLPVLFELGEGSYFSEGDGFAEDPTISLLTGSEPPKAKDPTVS
Chain of Hepatocyte nuclear factor 6 (Homo sapiens) (Q9UBC0 whole entry, looked up): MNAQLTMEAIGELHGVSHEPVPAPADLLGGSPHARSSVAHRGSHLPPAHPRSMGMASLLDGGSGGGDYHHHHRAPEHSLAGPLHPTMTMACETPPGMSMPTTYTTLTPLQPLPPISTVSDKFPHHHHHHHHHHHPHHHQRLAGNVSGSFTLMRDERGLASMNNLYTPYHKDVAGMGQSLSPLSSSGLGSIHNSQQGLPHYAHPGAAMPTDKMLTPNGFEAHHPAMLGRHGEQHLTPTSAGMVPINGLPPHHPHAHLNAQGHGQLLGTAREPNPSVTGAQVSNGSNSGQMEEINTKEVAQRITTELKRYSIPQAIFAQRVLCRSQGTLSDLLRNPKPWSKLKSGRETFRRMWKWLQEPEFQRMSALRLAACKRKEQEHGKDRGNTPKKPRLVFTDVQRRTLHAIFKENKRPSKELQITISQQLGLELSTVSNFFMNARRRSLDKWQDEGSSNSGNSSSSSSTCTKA
Chain of Hypoxia-inducible factor 1-alpha (Homo sapiens) (Q16665 whole entry, looked up): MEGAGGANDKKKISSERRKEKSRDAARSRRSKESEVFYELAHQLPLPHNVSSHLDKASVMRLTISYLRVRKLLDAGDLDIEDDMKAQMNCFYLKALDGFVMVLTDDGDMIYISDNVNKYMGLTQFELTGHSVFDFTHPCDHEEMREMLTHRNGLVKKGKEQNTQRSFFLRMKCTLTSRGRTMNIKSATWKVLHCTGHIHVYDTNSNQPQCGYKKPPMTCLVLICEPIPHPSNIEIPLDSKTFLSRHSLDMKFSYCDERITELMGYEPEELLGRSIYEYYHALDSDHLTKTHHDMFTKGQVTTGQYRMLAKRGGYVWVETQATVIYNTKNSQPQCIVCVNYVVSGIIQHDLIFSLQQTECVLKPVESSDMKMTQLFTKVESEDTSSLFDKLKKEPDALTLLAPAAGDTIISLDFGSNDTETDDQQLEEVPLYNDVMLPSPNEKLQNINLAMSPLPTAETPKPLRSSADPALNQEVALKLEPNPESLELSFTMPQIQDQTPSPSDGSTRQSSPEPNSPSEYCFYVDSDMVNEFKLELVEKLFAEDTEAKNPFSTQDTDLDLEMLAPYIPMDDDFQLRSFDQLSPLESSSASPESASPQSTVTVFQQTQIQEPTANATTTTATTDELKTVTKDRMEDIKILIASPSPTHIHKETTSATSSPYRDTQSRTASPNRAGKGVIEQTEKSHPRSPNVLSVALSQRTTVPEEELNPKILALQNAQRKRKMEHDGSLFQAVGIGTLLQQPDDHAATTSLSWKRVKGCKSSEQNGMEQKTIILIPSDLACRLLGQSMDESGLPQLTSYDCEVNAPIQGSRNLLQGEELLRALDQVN

On to `O=Cc1ccccc1O`, for which the outcome in assay [1], in [2], in [3], in assay [4], in assay [5] and in assay [6] was inactive. Moreover, the result in [7] and in assay [8] was inactive.

For `O=c1cc(-c2ccc(O)cc2)oc2cc(O)cc(O)c12`, the compound was classed as inactive in assay [1], in [2], in assay [4], in assay [5] and in [7]. The concentration at half-maximal activity (AC50) in assay [3] was 31 µM (active); in assay [9], 24.9 µM (active); in [8], 41.1 µM (active).

For `CC(CCO)CC(C)(C)C` (stereo not drawn), the compound was classed as inactive in assay [1], in assay [2], in assay [3], in [4], in assay [5] and in assay [6]. Moreover, the compound was called inactive in [7], in assay [9] and in [8].

As to `CC(=O)CCC(=O)O`, the call in [1], in assay [2], in assay [3], in assay [4], in assay [5] and in [6] was inactive. Further, the outcome in [7] and in assay [8] was inactive.

On to `CCCCCCCCCO`, for which the call in assay [1], in assay [2], in assay [3], in assay [4], in [5] and in assay [6] was inactive. Moreover, the result in assay [9] and in [8] was inactive.

`CCCCCCCOC(C)=O`: the compound was called inactive in assay [1], in assay [3], in [4], in assay [5], in assay [6] and in assay [7]. The result in assay [9] and in assay [8] was inactive.

Regarding `CC(=O)OC/C=C(C)/C=C/C=C(C)/C=C/C1=C(C)CCCC1(C)C`, the AC50 in assay [1] was 159 µM (active); in assay [3], 72.8 µM (active); in assay [9], 155 µM (active); in assay [8], 100 µM (active). For the same compound, the outcome in assay [4], in assay [5], in assay [6] and in assay [7] was inactive.

Consider `CCCC1CCOC(C)S1` (stereo not drawn), for which the result in assay [1], in assay [2], in [3], in [4], in assay [5] and in assay [6] was inactive. For the same compound, the outcome in assay [7], in assay [9] and in [8] was inactive.

Regarding `c1ccc(Sc2ccccc2)cc1`, the compound was called inactive in assay [1], in [3], in assay [4], in assay [5], in [6] and in [7]. Besides, the compound was classed as inactive in assay [9] and in [8].

For the compound `CC(=O)N(C)C`, the compound was classed as inactive in assay [1], in assay [2], in assay [3], in [4], in assay [5] and in assay [6]. Further, the compound was called inactive in assay [9] and in [8].

In the case of `CC1=CCC(C(C)C)=CC1`, the outcome in assay [1], in [3], in assay [5], in assay [6], in assay [7] and in [9] was inactive. The compound was classed as inactive in assay [8]. Besides, the concentration at half-maximal activity (AC50) in assay [4] was 69.4 µM (active).

For the compound `CC(C)Cc1ccc(C(C)C(=O)O)cc1` (stereo not drawn), the outcome in assay [1], in assay [2], in assay [3], in assay [4], in [5] and in assay [7] was inactive. Besides, the call in assay [9] and in [8] was inactive.

On to `CCCC[N+](C)(CCCC)CCCC`, for which the compound was classed as inactive in [1], in assay [2], in assay [3], in [4], in assay [5] and in [6]. The compound was called inactive in assay [7] and in assay [8].

As for `O=C(O)c1cc2ccccc2cc1O`, the call in assay [1], in assay [2], in assay [3], in assay [4], in assay [5] and in [6] was inactive. Besides, the outcome in assay [7] and in [8] was inactive.

In the case of `C=C(C)CCCC(C)CCO` (stereo not drawn), the outcome in assay [1], in [3], in assay [4], in assay [5], in [6] and in [7] was inactive. Besides, the result in assay [9] and in assay [8] was inactive.

As for `CCCCCCCCCCCCOC(C)=O`, the outcome in assay [1], in [3], in assay [4], in assay [5], in assay [6] and in [7] was inactive. Also, the compound was called inactive in assay [9] and in assay [8].

In the case of `O=S(=O)(O)CCCN1CCOCC1`, the outcome in assay [1], in [2], in assay [3], in assay [4], in assay [5] and in assay [6] was inactive. In addition, the outcome in [7] and in assay [8] was inactive.

As to `Cc1cc(O)c2c(c1)C(=O)c1cc(O)cc(O)c1C2=O`, the compound was called inactive in assay [1], in [4], in [5], in assay [6] and in [7]. Besides, the AC50 was 18.5 µM (active) in [2], 36.2 µM (active) in assay [3] and 18.9 µM (active) in assay [8].

As to `C/C=C(\C)C(=O)OC/C=C(\C)CCC=C(C)C`, the compound was called inactive in assay [1], in [2], in [3], in [4], in [5] and in [6]. Also, the call in assay [7] and in [8] was inactive.

On to `Nc1ccc(N)c([N+](=O)[O-])c1`, for which the outcome in assay [1], in assay [2], in assay [3], in [4], in [5] and in [6] was inactive. Moreover, the outcome in assay [9] and in [8] was inactive. For the same compound, in assay [9], the AC50 was 25.9 µM (active).

For `CC(=O)Nc1cc(S(=O)(=O)O)cc2cc(S(=O)(=O)O)c(N=Nc3ccccc3)c(O)c12`, the result in assay [1], in assay [3], in assay [4], in assay [5], in [6] and in assay [7] was inactive. Besides, the outcome in assay [9] and in assay [8] was inactive.

As for `C=COCC1CCC(COC=C)CC1` (stereo not drawn), the compound was classed as inactive in assay [1], in assay [2], in [3], in assay [4], in assay [5] and in assay [6]. The result in assay [7] and in assay [8] was inactive.

Turning to `NC(=O)c1cnccn1`, the outcome in assay [1], in [2], in assay [3], in assay [4], in assay [5] and in assay [7] was inactive. Moreover, the outcome in [9] and in [8] was inactive.

For `CC(O)CN` (stereo not drawn), the compound was called inactive in assay [1], in [2], in assay [3], in [4], in assay [5] and in assay [6]. In addition, the compound was called inactive in assay [7] and in [8].

In the case of `CC(=O)OC(C)(C)C`, the compound was classed as inactive in assay [1], in assay [3], in [4], in assay [5], in [6] and in assay [7]. Besides, the outcome in assay [9] and in assay [8] was inactive.

In the case of `CCCCCC#CC(=O)OC`, the call in assay [1], in assay [3], in assay [4], in assay [5], in assay [6] and in assay [7] was inactive. Besides, the call in assay [9] and in [8] was inactive.

On to `CCOC(=O)CC1(C)OCC(C)O1` (stereo not drawn), for which the call in [1], in assay [3], in [4], in [5], in assay [6] and in assay [7] was inactive. Besides, the call in assay [9] and in assay [8] was inactive.

Regarding `Cc1cc(N)n(-c2ccccc2)n1`, the compound was called inactive in [1], in [3], in assay [4], in assay [5], in assay [6] and in assay [7]. For the same compound, the compound was called inactive in assay [9] and in [8].

Consider `CCOC(=O)CCCCCCCCC(=O)OCC`, for which the outcome in assay [1], in assay [3], in assay [4], in assay [5], in assay [6] and in assay [7] was inactive. The compound was called inactive in assay [9] and in [8].

`CC1=CC[C@@H]2C[C@H]1C2(C)C`: the compound was called inactive in assay [1], in [3], in [4], in [5], in assay [6] and in assay [7]. For the same compound, the compound was called inactive in [9] and in [8].
